Measured values taken from PubChem BioAssay AID1159580 (chemical genetic matrix, 2015).
Out of some 5,500 compounds screened, about 2,000 (36%) were called active. About 18% were inconclusive and are not listed. No stated cut-off is given here; in the data, active means normalized growth mostly below about 0.91 (no sharp cut-off); inconclusive means no clear call, values can overlap the other calls; inactive means mostly above about 0.92. Some of the results follow.

Assay: chemical genetic growth profiling, strain panel (AID 1159580);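 further: tested at 20 µM; growth read once vehicle control cultures reached saturation at 30 °C; 1 = growth at the plate median or of vehicle wells; lower values mean less growth of the strain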
Conditions: growth OD

Measured: normalized growth

NC(=O)NCC(N)C(=O)O (stereo not drawn)
inactive: S. cerevisiae deletion strains, locus YBR021W, strain FUR4, active compounds read low 1.06 | S. cerevisiae deletion strains, locus YBR229C, strain ROT2, active compounds read low 1.01 | S. cerevisiae deletion strains, locus YCL029C, strain bik1, active compounds read low 0.988 | S. cerevisiae deletion strains, locus YDL035C, strain GPR1, active compounds read low 1.04 | S. cerevisiae deletion strains, locus YDL074C, strain BRE1, active compounds read low 1.03 | S. cerevisiae deletion strains, locus YDL101C, strain DUN1, active compounds read low 1.02 | S. cerevisiae deletion strains, locus YDL134C, strain PPH21, active compounds read low 1.03 | S. cerevisiae deletion strains, locus YDL185W, strain tfp1, active compounds read low 0.989 | S. cerevisiae deletion strains, locus YDL192W, strain arf1, active compounds read low 1 | S. cerevisiae deletion strains, locus YDR101C, strain arx1, active compounds read low 0.975 | S. cerevisiae deletion strains, locus YDR162C, strain NBP2, active compounds read low 1.04 | S. cerevisiae deletion strains, locus YDR318W, strain mcm21, active compounds read low 0.999 | S. cerevisiae deletion strains, locus YDR388W, active compounds read low 0.983 | S. cerevisiae deletion strains, locus YDR502C, strain sam2, active compounds read low 0.984 | S. cerevisiae deletion strains, locus YEL061C, strain CIN8, active compounds read low 1.01 | S. cerevisiae deletion strains, locus YER110C, active compounds read low 0.978 | S. cerevisiae deletion strains, locus YER155C, strain BEM2, active compounds read low 1.01 | S. cerevisiae deletion strains, locus YER167W, strain BCK2, active compounds read low 1.02 | S. cerevisiae deletion strains, locus YGL078C, strain dbp3, active compounds read low 0.995 | S. cerevisiae deletion strains, locus YGL086W, strain mad1, active compounds read low 0.994 | S. cerevisiae deletion strains, locus YGL248W, strain PDE1, active compounds read low 1.02 | S. cerevisiae deletion strains, locus YGR078C, strain PAC10, active compounds read low 1.03 | S. cerevisiae deletion strains, locus YGR135W, strain pre9, active compounds read low 0.995 | S. cerevisiae deletion strains, locus YGR252W, strain gcn5, active compounds read low 0.987 | S. cerevisiae deletion strains, locus YHR030C, strain SLT2, active compounds read low 1.01 | S. cerevisiae deletion strains, locus YHR079C, strain IRE1 (second series), active compounds read low 0.983 | S. cerevisiae deletion strains, locus YHR094C, strain hxt1, active compounds read low 0.975 | S. cerevisiae deletion strains, locus YHR129C, strain ARP1, active compounds read low 1.02 | S. cerevisiae deletion strains, locus YHR200W, strain rpn10, active compounds read low 0.986 | S. cerevisiae deletion strains, locus YIL066C, strain RNR3, active compounds read low 1.03 | S. cerevisiae deletion strains, locus YIL073C, strain SPO22, active compounds read low 1 | S. cerevisiae deletion strains, locus YIL125W, strain kgd1, active compounds read low 0.991 | S. cerevisiae deletion strains, locus YIR030C, strain dcg1, active compounds read low 0.996 | S. cerevisiae deletion strains, locus YJL095W, strain BCK1, active compounds read low 1.03 | S. cerevisiae deletion strains, locus YJL134W, strain LCB3, active compounds read low 1.01 | S. cerevisiae deletion strains, locus YJL168C, strain set2, active compounds read low 0.989 | S. cerevisiae deletion strains, locus YJL187C, strain SWE1 (second series), active compounds read low 1.02 | S. cerevisiae deletion strains, locus YJR043C, strain POL32, active compounds read low 1.04 | S. cerevisiae deletion strains, locus YJR075W, strain HOC1, active compounds read low 1.02 | S. cerevisiae deletion strains, locus YKL009W, strain mrt4, active compounds read low 1 | S. cerevisiae deletion strains, locus YKL068W, active compounds read low 0.997 | S. cerevisiae deletion strains, locus YKL085W, strain MDH1 (second series), active compounds read low 1.01 | S. cerevisiae deletion strains, locus YKL085W, strain MDH1, active compounds read low 1.01 | S. cerevisiae deletion strains, locus YKL190W, strain CNB1, active compounds read low 1.01 | S. cerevisiae deletion strains, locus YKR001C, strain vps1, active compounds read low 0.989 | S. cerevisiae deletion strains, locus YLR039C, strain RIC1, active compounds read low 1.08 | S. cerevisiae deletion strains, locus YLR058C, strain SHM2, active compounds read low 1.02 | S. cerevisiae deletion strains, locus YLR102C, strain apc9, active compounds read low 0.987 | S. cerevisiae deletion strains, locus YLR262C, strain YPT6, active compounds read low 1.1 | S. cerevisiae deletion strains, locus YLR268W, strain sec22, active compounds read low 0.983 | S. cerevisiae deletion strains, locus YLR330W, strain CHS5, active compounds read low 1.01 | S. cerevisiae deletion strains, locus YLR342W, strain FKS1 (second series), active compounds read low 1.03 | S. cerevisiae deletion strains, locus YLR371W, strain rom2, active compounds read low 0.981 | S. cerevisiae deletion strains, locus YLR418C, strain cdc73, active compounds read low 0.982 | S. cerevisiae deletion strains, locus YML016C, strain PPZ1, active compounds read low 1.01 | S. cerevisiae deletion strains, locus YML032C, strain rad52, active compounds read low 0.995 | S. cerevisiae deletion strains, locus YML124C, strain tub3, active compounds read low 0.981 | S. cerevisiae deletion strains, locus YMR078C, strain ctf18, active compounds read low 0.971 | S. cerevisiae deletion strains, locus YMR223W, strain ubp8, active compounds read low 0.99 | S. cerevisiae deletion strains, locus YMR307W, strain GAS1, active compounds read low 1.14 | S. cerevisiae deletion strains, locus YNL067W, strain RPL9B, active compounds read low 1.01 | S. cerevisiae deletion strains, locus YNL153C, strain GIM3, active compounds read low 1.01 | S. cerevisiae deletion strains, locus YNL233W, strain BNI4, active compounds read low 1.03 | S. cerevisiae deletion strains, locus YNL250W, strain rad50, active compounds read low 1.01 | S. cerevisiae deletion strains, locus YNL271C, strain bni1, active compounds read low 0.982 | S. cerevisiae deletion strains, locus YNL298W, strain CLA4, active compounds read low 0.994 | S. cerevisiae deletion strains, locus YNL307C, strain MCK1, active compounds read low 0.991 | S. cerevisiae deletion strains, locus YNL322C, strain KRE1, active compounds read low 1.01 | S. cerevisiae deletion strains, locus YNR052C, strain pop2, active compounds read low 0.991 | S. cerevisiae deletion strains, locus YOL012C, strain htz1 0.762 | S. cerevisiae deletion strains, locus YOL147C, strain pex11, active compounds read low 0.985 | S. cerevisiae deletion strains, locus YOR061W, strain CKA2, active compounds read low 1.02 | S. cerevisiae deletion strains, locus YOR069W, strain VPS5, active compounds read low 1.01 | S. cerevisiae deletion strains, locus YOR136W, strain idh2, active compounds read low 0.985 | S. cerevisiae deletion strains, locus YOR144C, strain elg1, active compounds read low 0.984 | S. cerevisiae deletion strains, locus YOR184W, strain ser1, active compounds read low 0.989 | S. cerevisiae deletion strains, locus YOR316C, strain cot1, active compounds read low 0.983 | S. cerevisiae deletion strains, locus YPR119W, strain clb2, active compounds read low 0.987 | S. cerevisiae deletion strains, locus YPR141C, strain kar3, active compounds read low 0.995 | S. cerevisiae deletion strains, locus YPR163C, strain tif3, active compounds read low 0.985 | S. cerevisiae deletion strains, locus YPR167C, strain met16, active compounds read low 0.989 | S. cerevisiae deletion strains, strain wtn01, active compounds read low 0.989 | S. cerevisiae strains, strain wild type, active compounds read low 1.02
